Source: PubChem BioAssay AID853 (Columbia University Molecular Screening Center, 2007)
In all, about 47,000 compounds went through this assay and about 200 (0.43%) were called active. About 1% were inconclusive and are not listed.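 Rule for the calls: active = inhibition of aggregate fluorescence above about 70%, also judged a hit by eye on the cell image (limit read from the data, passing the limit was not always enough); inconclusive = no rule stated for this call; inactive = not judged a hit on image review.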 Many of the other results were omitted from the sample, so actives are more common in it than they were.

Test: clearance of mutant huntingtin inclusions, primary screen, imaging, HeLa Exon1htt(103Q)mCFP, confocal imaging (AID 853);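 note: cells exposed to compound for three days before fixation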
Conditions: aggregate imaging, at 1.5 µM; fraction fluorescence in grains: measured here: aggregate grain fluorescence fraction, stronger effect = lower value; inhibition: stronger effect = higher value

| SMILES | fraction fluorescence in grains | inhibition |
| --- | --- | --- |
| COc1ccc(CCn2c(O)c(C=NC3CC3)c(=O)[nH]c2=O)cc1OC | 56 | -52.1% (inactive) |
| c1cc2c(cc1CCNC1CCCCCC1)OCO2 | 16.3 | 11.1% (inactive) |
| CCN1CCN(C(=O)Cc2coc3cc(C)cc(C)c23)CC1 | 24 | -20.7% (inactive) |
| N#Cc1ccc(Cn2cc(C(=O)c3ccco3)c3ccccc32)cc1 | 6.7 | 83.1% (active) |
| CC(C)c1ccc(OCC(=O)N2CCN(C)CC2)c(Br)c1 | 48.9 | -31% (inactive) |
